# The sample as a whole holds a higher share of hits than the screen did.
# FECH inh: blocks human mitochondrial ferrochelatase activity | 20,000 compounds, 3.3% hits | calls only at 10 µM (by protocol) | purified FECH, Ni-mesoporphyrin absorbance 550 nm | P22830;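 active = enzyme reaction rate more than 3 SD below the solvent-only control wells on the same plate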;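 note: lower slope than DMSO wells means FECH inhibition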
# Target sequence (P22830 whole entry, looked up): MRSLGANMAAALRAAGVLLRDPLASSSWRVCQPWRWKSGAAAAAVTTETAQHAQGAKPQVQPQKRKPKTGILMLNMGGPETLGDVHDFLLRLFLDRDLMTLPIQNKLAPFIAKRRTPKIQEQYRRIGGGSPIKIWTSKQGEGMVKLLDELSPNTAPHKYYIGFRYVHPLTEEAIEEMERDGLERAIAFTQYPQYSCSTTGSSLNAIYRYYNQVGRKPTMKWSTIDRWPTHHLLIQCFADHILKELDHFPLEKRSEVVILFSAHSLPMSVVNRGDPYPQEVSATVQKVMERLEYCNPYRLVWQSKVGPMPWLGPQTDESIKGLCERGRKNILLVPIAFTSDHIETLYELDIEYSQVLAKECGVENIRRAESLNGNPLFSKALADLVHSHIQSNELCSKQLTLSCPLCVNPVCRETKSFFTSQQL
# * = called active by the depositor; i = inactive; + = active, no number.
SMILES,FECH inh
Cc1ccc(NC(=O)CN2CCN(Cc3ccccc3C)S2(=O)=O)cc1C,i
O=C(NCCN1CCCCCC1)c1cccn1-c1nnc(N2CCCCC2)s1,i
CCC1=C(c2ccc(OC)cc2)S(=O)(=O)N(CC(=O)Nc2c(C)cccc2CC)C1=O,i
CC(C)n1cnc2nc(CSc3ccccc3NC(=O)c3cccc(Cl)c3)cc(=O)n21,i
Cc1ccccc1-c1nc2nc(CNc3cccc(Cl)c3)cc(=O)n2[nH]1,i
Cc1cc(C)n2nc(CN(C(=O)c3ccc(F)cc3)c3ccccc3)nc2n1,i
CC(CO)CN(Cc1ccccc1)Cc1cc2ccc(F)cc2[nH]c1=O (stereo not given),i
CN(CC(=O)NCc1ccccc1F)Cc1cccc2ncccc12,i
COc1ccccc1NC(=O)C1CCCN1S(=O)(=O)c1cc2c(cc1C)NC(=O)CO2 (stereo not given),i
O=C(Nc1nc2n(n1)C(c1ccc(F)cc1)C=C(c1ccccc1)N2)c1ccc(F)cc1 (stereo not given),i
Cn1c(=O)n(Cc2ccc(Br)cc2F)c(=O)c2cnc(-c3cccnc3)nc21,i
COc1ccc(NC(=O)CN2CCN(Cc3cccc(C)c3)S2(=O)=O)cc1,+
Cc1ccc(C2=CC(c3ccccc3Cl)n3nc(NC(=O)c4cccnc4)nc3N2)cc1 (stereo not given),+
CC(=O)Nc1ccc(S(=O)(=O)N2CCN(c3nc(C)cc(N4CCCCC4)n3)CC2)cc1,+
Cc1cc(Nc2ccc(N(C)C)cc2)n2nc(-c3cccnc3)nc2n1,i
CCCNC(=O)c1ccc(Cn2c(=O)c3cc(OC)c(OC)cc3n(CC(=O)NC(C)CC)c2=O)cc1 (stereo not given),i
Cc1nc2nc(N(CCOc3ccccc3)S(=O)(=O)c3ccc(Cl)cc3)nn2c(C)c1Cl,i
CCC(=O)Nc1nc2n(n1)C(c1c(F)cccc1Cl)C=C(c1ccccc1)N2 (stereo not given),+
O=C(CSCc1nc(-c2ccc(Cl)cc2)no1)N1CCCCC1,i
CCCCOc1ccc(S(=O)(=O)N2CCN(c3nc(C)cc(N4CCCC4)n3)CC2)cc1,+
O=S(=O)(NCc1nc2cccnc2n1C1CCCCC1)c1ccc(F)cc1,i
CCC(=O)Nc1nc2n(n1)C(c1ccccc1Cl)C=C(c1ccc(Cl)cc1)N2 (stereo not given),i
CCc1ncc(CN2CCC3(CCCN(C(=O)c4cccc(C)c4)C3)C2)cn1 (stereo not given),i
CC(C)Oc1ccc(OCCN[C@H]2CCCCNC2=O)cc1,i
CC(C)(C)c1ccc(-c2nc3nc(CNc4ccc(Br)cc4)cc(=O)n3[nH]2)cc1,i
SMILES,FECH inh
COc1ccc(OC)c(Nc2cc(-c3ccc(C)cc3)nc(C)n2)c1,i
Cc1nc2ncnn2c(Sc2ccccc2NC(=O)c2ccc(Br)cc2)c1C,i
c1cnc2c(-c3ccc(NC4CC4)nn3)cccc2c1,i
CC(C)Cn1c(CNS(=O)(=O)c2cccc(Cl)c2)nc2cccnc21,i
CN(C)CC1(O)CCCN(C(=O)c2scc3c2OCCO3)CC1 (stereo not given),i
COc1ccc(N2CCN(C(=O)c3nc4ccccc4n(C)c3=O)CC2)cc1,i
CCN1C(SCC(=O)Nc2cccc(Br)c2)=NS(=O)(=O)c2ccccc21,+
CC(C)Nc1ncc(CN2CCc3[nH]nc(-c4ccc5c(c4)OCO5)c3C2)cn1,i
Cc1ccc2c(c1)NC(=O)C2CC(=O)NCCN1CCCOC1=O (stereo not given),i
CCC1=C(c2ccc(OC)cc2)S(=O)(=O)N(CC(=O)NCc2ccc(CC)cc2)C1=O,i
O=C(Nc1nc2n(n1)C(c1c(F)cccc1Cl)C=C(c1ccccc1)N2)c1ccccc1 (stereo not given),+
COc1ccc(NC(=O)c2cc(-c3ccc(OC)c(S(N)(=O)=O)c3)n[nH]2)cc1,i
C[C@@]1(O)CCN(C(=O)Cc2ccc(O)cc2)C[C@@H]1Cc1ccccc1,i
Cc1ccc(C2=CC(c3c(F)cccc3Cl)n3nc(NC(=O)CCc4ccccc4)nc3N2)cc1 (stereo not given),i
COc1ccc(Nc2nc(NCCCOC(C)C)nc3c2cnn3-c2ccccc2)cc1,i
CCCNc1nc(Nc2cccc(OC)c2)c2cnn(-c3ccccc3)c2n1,i
CCCC(=O)N(Cc1nc2nc(C)cc(C)n2n1)c1ccccc1,+
CCc1ccc(NC(=O)CCc2nc(-c3cc4ccc(C)cc4[nH]c3=O)no2)cc1,i
CCCC(C)CN1CCC(n2cc(CN(C)C)nn2)CC1 (stereo not given),+
CCCc1c(C)nc2ncnn2c1Sc1ccccc1NC(=O)c1ccccc1,+
O=c1c2c(nc3nc(CNc4ccccc4F)[nH]n13)CCC2,i
CCCc1c(C)nc2ncnn2c1Sc1ccc(NC(=O)c2ccco2)cc1,i
Cc1cc(C)c(CN2CCN(Cc3ccccc3C)S2(=O)=O)c(C)c1,i
CNS(=O)(=O)c1ccc(CN(Cc2ccsc2)Cc2ccco2)cc1,i
CCCC(=O)Nc1nc2n(n1)C(c1ccccc1Cl)C=C(c1ccc(C)cc1)N2 (stereo not given),i
SMILES,FECH inh
O=C(NCc1nncn1C1CCCCC1)c1cc2sccc2[nH]1,i
Cc1cccc(NCc2cc(=O)n3[nH]c(-c4ccccc4C)nc3n2)c1,+
CC(C)C(=O)Nc1nc2n(n1)C(c1ccc(Cl)cc1)C=C(c1ccccc1)N2 (stereo not given),i
COc1ccc(NC(=O)CN2CCN(Cc3ccccc3C)S2(=O)=O)cc1OC,+
COc1cccc(NCc2cc(=O)n3[nH]c(NCc4ccccc4)nc3n2)c1,i
CC1CCCCN1CCNC(=O)C1CCN(c2ncnc3c2nc2n3CCCCC2)CC1 (stereo not given),i
Cc1ccc(Oc2ncccc2CNC(=O)CCc2nc3ccccc3[nH]2)cn1,i
CC(C)NC(=O)c1nc[nH]c1C(=O)NC1CCCC1,i
COc1ccc(NC(=O)CC(=O)N2CCN(C)C3(CCN(C)CC3)C2)cc1,+
CCOc1ccc(Nc2nc(NCC3CCCO3)nc3c2cnn3-c2ccccc2)cc1 (stereo not given),+
CSc1nc(NCCN2CCOCC2)c(C#N)c(-c2ccccc2)n1,i
Cc1ccc(CN2CCCC(CNC(=O)CNC(N)=O)C2)cc1C (stereo not given),i
CCc1ccc(C2=C(C)C(=O)N(CC(=O)NCc3cccs3)S2(=O)=O)cc1,i
Cc1cnc(NCc2ccccc2CN(C)C)nc1N(C)C,i
CCC1=C(c2ccc(OC)cc2)S(=O)(=O)N(CC(=O)Nc2ccc(NC(C)=O)cc2)C1=O,i
CCOc1ccccc1-c1nc(CSc2nc(CC)cc(=O)[nH]2)c(C)o1,i
CCc1cc(Sc2ccccc2NC(=O)c2cc(OC)cc(OC)c2)n2nc(C)nc2n1,i
CCCC(=O)Nc1nc2n(n1)C(c1ccc(Cl)cc1)C=C(c1ccc(C)cc1)N2 (stereo not given),+
CCOc1ccc(Nc2nc(NCC(C)O)nc3c2cnn3-c2ccccc2)cc1 (stereo not given),i
CCc1c(C)nc2ncnn2c1Sc1ccc(NC(C)=O)cc1,i
Cc1cc(C)c(CN2CCN(CC(=O)Nc3ccc4c(c3)OCO4)S2(=O)=O)c(C)c1,i
CC(Oc1ccccc1)C(=O)N1CCc2c(c(C(=O)NCc3ccccc3)nn2C)C1 (stereo not given),i
O=c1cc(CNc2cccc(C(F)(F)F)c2)nc2nc(NCc3ccc(Cl)cc3)[nH]n12,i
COc1ccc(CNc2nc3nc(CN4CCCCC4)cc(=O)n3[nH]2)cc1,i
O=C(CN1C(=O)C2CCCCN2C(=O)c2ccccc21)N1CCCCCC1 (stereo not given),i

# Screening data (PubChem BioAssay)
